PubChem BioAssay AID1851 (National Center for Advancing Translational Sciences (NCATS), 2009)
About 5,100 (32%) of roughly 16,000 compounds were called active. Inconclusive results (about 25%) are left out. The call rests on the fitted dose curve; in most records, active means well fitted curve in the direction sought with a large enough effect; inconclusive means small, poorly fitted or top-dose-only effect, or effect the other way; inactive means no such curve, though single readings can be large or run the other way. The list shows a part of the results.

What follows are compounds tested against Cytochrome P450 3A4 (Homo sapiens) (UniProt P08684) (assay: Cytochrome panel assay with activity outcomes). Details: recombinant CYP, pro-luciferin dealkylation, luminescence, p450-cyp3a4; series mostly up to 57.1 µM; activity, negative = inhibition: at the top concentration.
Sequence of Cytochrome P450 3A4 (Homo sapiens) (P08684 whole entry, looked up): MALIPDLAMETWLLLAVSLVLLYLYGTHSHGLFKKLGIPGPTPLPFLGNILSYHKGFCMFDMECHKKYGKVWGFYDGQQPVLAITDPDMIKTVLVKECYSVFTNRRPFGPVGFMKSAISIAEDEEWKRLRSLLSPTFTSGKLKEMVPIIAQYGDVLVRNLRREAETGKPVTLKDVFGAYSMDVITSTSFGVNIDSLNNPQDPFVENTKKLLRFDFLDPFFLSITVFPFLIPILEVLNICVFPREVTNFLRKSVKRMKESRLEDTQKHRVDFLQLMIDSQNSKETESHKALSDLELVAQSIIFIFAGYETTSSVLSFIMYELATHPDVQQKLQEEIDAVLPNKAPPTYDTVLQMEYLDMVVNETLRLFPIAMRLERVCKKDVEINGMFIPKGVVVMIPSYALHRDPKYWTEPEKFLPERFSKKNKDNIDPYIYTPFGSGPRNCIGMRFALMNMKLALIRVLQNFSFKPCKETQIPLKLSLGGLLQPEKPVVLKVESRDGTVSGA
On the % scale 0 is the no-effect control and ±100 the full control effect.

Row | SMILES | AC50 | activity, negative = inhibition
1 | COC(=O)c1cc(Br)c(=O)n(CCN2CCCC2)c1 |  | 8.19% [at 2.29 µM] (inactive)
2 | COc1ccc(-c2noc(C3CCCN(C(=O)c4ccccc4OC)C3)n2)cc1OC (configuration not stated) | 5.01 µM (active) | 
3 | COc1ccc(CN[C@H](C)C(=O)O)cc1 |  | 0.14% [at 11.4 µM] (inactive)
4 | CC(C)CNC(=O)O |  | -6.31% [at 11.4 µM] (inactive)
5 | Oc1[nH]c2ccccc2c1/C=N/c1nccs1 | 15.8 µM (active) | 
6 | CCOC(=O)C1(S(=O)(=O)c2ccc(Cl)cc2)CCN(Cc2ccc(Cl)cc2)CC1 | 7.08 µM (active) | 
7 | CCC(C)c1ccc(Nc2ncccc2C#N)cc1 (configuration not stated) |  | -6.67% [at 2.29 µM] (inactive)
8 | O=C(NCCCN1CCCCCC1)C1CC(=O)N(CCc2ccccc2)C1 (configuration not stated) |  | -20.8% (inactive)
9 | CCCCN(CC)Cc1ccc(CNC(=O)Nc2ccc(OC)cc2OC)o1 | 22.4 µM (active) | 
10 | CCc1nc(SCC(=O)N2CCCc3ccccc32)c2oc3ccccc3c2n1 | 15.8 µM (active) | 
11 | CCOC(=O)C1CCCN(C(=O)/C=C/c2cccc([N+](=O)[O-])c2)C1 (configuration not stated) |  | 3.28% [at 2.29 µM] (inactive)
12 | COc1cccc(Cn2c(=O)c(-c3cc(F)cc(F)c3)nc3cnc(N4CCN(C)CC4)nc32)c1 | 25.1 µM (active) | 
13 | O=C(C1CCCN(S(=O)(=O)c2cccc3nsnc23)C1)N1CC=C(c2ccccc2)CC1 (configuration not stated) | 6.31 µM (active) | 
14 | C/C(=N\NC(=O)c1ccc(Cl)cc1)c1cccc(NC(=O)C(C)C)c1 | 15.8 µM (active) | 
15 | Nc1nc(-c2ccccc2)c(-c2ccccc2)s1 |  | -8.94% [at 2.29 µM] (inactive)
16 | C=C(C)c1cccc(C(C)(C)NC(=O)Nc2cc(C)ccc2OC)c1 | 10 µM (active) | 
17 | N#C/C(=C\c1cc(Cl)cc(Cl)c1O)C(=O)NC1CCCCC1 | 15.8 µM (active) | 
18 | O=C(O)/C(Cc1ccc([N+](=O)[O-])cc1)=N/O |  | -11.6% [at 11.4 µM] (inactive)
19 | CCOc1ccc(C(=O)Nc2ccc(Cl)cn2)cc1Cl |  | -26.9% (inactive)
20 | COc1ccc2c(c1)-c1ccccc1S(=O)(=O)N2C(C)=O |  | -6.85% (inactive)
21 | COc1ncc2nc(-c3ccc(F)cc3)c(=O)n(Cc3ccc(F)cc3)c2n1 | 3.16 µM (active) | 
22 | COc1ccc(-c2noc(CCCC(=O)NCCc3ccccc3)n2)cc1OC | 11.2 µM (active) | 
23 | O=S(=O)(NCc1cn2ccsc2n1)c1ccc(Oc2ccccc2)cc1 | 11.2 µM (active) | 
24 | O=C1C[C@@H](O)[C@@H](O)[C@@H]2[C@H]3C(=O)N(c4ccc(F)cc4F)C(=O)[C@@H]3CC[C@@H]12 |  | -8.71% [at 11.4 µM] (inactive)
25 | COc1c(Cl)cc(Cl)cc1CNCCNCCO |  | -7.63% (inactive)

Row | SMILES | AC50 | activity, negative = inhibition
26 | O=C(Nc1ccccc1N1CCOCC1)c1ccccc1[N+](=O)[O-] |  | 14.2% (inactive)
27 | Cc1onc(-c2ccccc2)c1C(=O)NCCc1c[nH]c2ccccc12 | 8.91 µM (active) | 
28 | CCn1c(C)nc2cc(C(=O)NNS(=O)(=O)c3ccccc3F)ccc21 |  | 1.94% (inactive)
29 | Cc1cc(-c2ccccc2)[nH]c(=O)c1S(=O)(=O)c1ccc(Cl)cc1 |  | -12.9% (inactive)
30 | CCCCOc1cc(C(=O)NCCN(CC)CC)c2ccccc2n1 |  | -21.5% [at 25.6 µM] (inactive)
31 | C=CCc1ccccc1OC[C@H](O)CNC(C)C | inactive | 
32 | COc1ccc(CN2CN(c3ccc(Cl)cc3)C(=O)N(n3cnnc3)C2)cc1 | 14.1 µM (active) | 
33 | Cc1[nH]n2c(=O)c(C#N)c(-c3ccccc3)nc2c1-c1ccccc1 |  | -9.5% (inactive)
34 | C[C@H](O)CO[C@H]1[C@H]2O[C@H]3[C@H](O)[C@@H](O)[C@@H](O[C@H]4[C@H](O)[C@@H](O)[C@@H](O[C@H]5[C@H](O)[C@@H](O)[C@@H](O[C@H]6[C@H](O)[C@@H](OC[C@H](C)O)[C@@H](O[C@H]7[C@H](O)[C@@H](OC[C@H](C)O)[C@@H](O[C@H]8[C@H](O)[C@@H](O)[C@@H](O[C@@H]([C@@H]1O)[C@@H](CO)O2)O[C@@H]8CO)O[C@@H]7CO)O[C@@H]6CO)O[C@@H]5CO)O[C@@H]4CO)O[C@@H]3CO |  | 0.0498% (inactive)
35 | c1ccc2c(N3CCNCC3)nc(-c3ccc4c(c3)OCO4)nc2c1 | 7.94 µM (active) | 
36 | CC(C)(C)c1ccc(OC(=O)Cn2c(C(F)(F)F)nc3ccccc32)cc1 |  | 23% (inactive)
37 | COCCNC(=O)COc1ccc(Oc2ccccc2)cc1 |  | -13.2% (inactive)
38 | Cc1ccc(OC(=O)N2CCOCC2)cc1 |  | -1.91% (inactive)
39 | COc1ccc(-c2nc(N)c3ncn([C@H]4O[C@@H](CO)[C@@H](O)[C@@H]4O)c3n2)cc1 |  | -0.494% [at 11.4 µM] (inactive)
40 | O=C(c1ccc(F)cc1)C1CCN(C(=S)Nc2ccccc2)CC1 | 10 µM (active) | 
41 | c1ccc(Nc2ncnc3ccc(-c4ccc5c(c4)OCO5)cc23)cc1 | 2.51 µM (active) | 
42 | CC1(C)C(=O)N(CCN2CCC(C(=O)c3ccc(F)cc3)CC2)c2ccccc21 | 15.8 µM (active) | 
43 | CC(=O)Nc1ccccc1C(=O)C(=O)O |  | -8.44% (inactive)
44 | OC(CCCN1CCCCC1)(c1ccccc1)c1ccccc1 |  | -25.9% [at 25.6 µM] (inactive)
45 | O=[N+]([O-])c1cc(Cc2cc([N+](=O)[O-])c3cccnc3c2O)c(O)c2ncccc12 |  | -19.6% [at 11.4 µM] (inactive)
46 | COc1ccc(CCNC(=O)CCCCCN2C(=O)c3ccccc3C2=O)cc1 | 6.31 µM (active) | 
47 | Cc1ccccc1N1CCN(C(=O)c2ccccc2NC(=O)/C=C\C(=O)O)CC1 |  | -14.2% (inactive)
48 | O=C(O)[C@@H]1CS[C@@]2(CCCN(Cc3ccccc3)C2)N1 |  | 0.282% [at 11.4 µM] (inactive)
49 | Cc1cccc(NC(=O)CSc2nnnn2C)n1 |  | -9.12% (inactive)
50 | O=C(NC1CCCCC1)C1CC=CCC1C(=O)OCC(Cl)=C(Cl)Cl (configuration not stated) | 7.94 µM (active) | 

Row | SMILES | AC50 | activity, negative = inhibition
51 | COc1ccccc1C(=O)NC(=S)N1CCCc2ccccc21 |  | 14.7% (inactive)
52 | COc1ccc(-n2c(=O)cnc3cnc(N4CCOCC4)nc32)cc1 |  | -13.4% (inactive)
53 | CC(=O)NS(=O)(=O)c1ccc(NC(=S)NC(=O)C(C)(C)C)cc1 |  | 3.17% (inactive)
54 | Oc1c(CN2CCCCC2)cc(Br)c2cccnc12 |  | -21.6% (inactive)
55 | N.N.O=C(O)C1(C(=O)O)CCC1.[Pt] | 39.8 µM (active) | 
56 | Cc1cccc(NC(=O)CSc2nc(COc3ccccc3)nc3ccccc23)c1C | 3.98 µM (active) | 
57 | CN(Cc1ccco1)c1cc(-c2cccc(C#N)c2)ncn1 |  | -4.27% (inactive)
58 | COc1ccccc1CNc1ncnc2ccc(-c3cccc(NS(C)(=O)=O)c3)cc12 | 3.16 µM (active) | 
59 | O=Nc1c(O)n(Cc2ccc(Cl)cc2)c2ccccc12 | 17.8 µM (active) | 
60 | COC(=O)CNC(c1ccccc1Cl)c1cc(Br)ccc1NC(=O)CCN1CCOCC1 (configuration not stated) | 3.55 µM (active) | 
61 | C[N+]1(CCOc2ccc([N+](=O)[O-])cc2)CCOCC1 |  | -1.53% (inactive)
62 | Cc1ccc(NC(=S)N2CCN(CCN3C(=O)c4cccc5cccc(c45)C3=O)CC2)cc1 | 4.47 µM (active) | 
63 | C/C(C[n+]1ccccc1)=N\N=C(N)N |  | 2.37% [at 11.4 µM] (inactive)
64 | CCn1ccc(C(=O)Oc2ccc(Cl)cc2)n1 |  | -12.6% (inactive)
65 | CN1CCc2cc(NC(=O)Nc3cccnc3)ccc21 | 12.6 µM (active) | 
66 | Cc1cccc(OCC(=O)NNC(=O)CSc2ncc(C#N)c(N)n2)c1 | 14.1 µM (active) | 
67 | COc1ncc2ncc(=O)n(C)c2n1 |  | -13% (inactive)
68 | COc1ccc(C(=O)NNC(=S)NC(=O)c2ccco2)cc1 |  | 9.96% [at 2.29 µM] (inactive)
69 | Cc1cc(Oc2ccc(-c3ccccc3)cc2)nc(N2CCOCC2)n1 |  | -13.8% (inactive)
70 | c1ccc2c(Nc3ccncc3)nc(-c3ccoc3)nc2c1 | 1.26 µM (active) | 
71 | Cc1ccc(C)c(NC(=O)Cn2nnc(C(=O)NCc3cccs3)c2N)c1 |  | -15.7% (inactive)
72 | Cc1ccccc1NC(=O)/C(=C/c1ccccc1)c1ccccc1 |  | 12.5% [at 11.4 µM] (inactive)
73 | Cc1ccc(-n2nnnc2-c2cnc3ccc(Cl)cc3c2-c2ccccc2)cc1 | 5.62 µM (active) | 
74 | Cc1oc(=O)c(NC(=O)c2ccccc2)cc1C(=O)c1ccccc1 | 7.94 µM (active) | 
75 | Cc1ccc2nc(-c3ccc(NC(=O)Cc4cccs4)cc3)[nH]c2c1 |  | -7.46% [at 2.29 µM] (inactive)

Row | SMILES | AC50 | activity, negative = inhibition
76 | O=C(COc1ccc2ccccc2c1Br)NNC(=O)Nc1ccccc1 | 14.1 µM (active) | 
77 | Cc1cnc(CNc2nc(-c3cccnc3)nc3ccccc23)cn1 | 3.98 µM (active) | 
78 | COc1ccc(Cc2nnc(NC(=O)c3cccc([N+](=O)[O-])c3C)s2)cc1 | 10 µM (active) | 
79 | CCOc1ccccc1C1C(C(N)=O)=C(C)Nc2nc(-c3ccc(OC)cc3)nn21 (configuration not stated) | 12.6 µM (active) | 
80 | O=C(c1ccco1)N1CCC2(CC1)CCN(c1ccccc1)CC2 |  | 27.4% (inactive)
81 | CN=C1S/C(=C\c2ccc(Sc3ccc(Cl)cc3)o2)C(=O)N1C |  | -13.3% (inactive)
82 | CCOC(=O)CCN1C(=O)[C@H]2[C@H]3[C@H](O)[C@H](O)C/C(=N/O[C@@H]4O[C@@H](COC(C)=O)[C@@H](OC(C)=O)[C@@H](OC(C)=O)[C@H]4OC(C)=O)[C@H]3CC[C@@H]2C1=O |  | -10.4% [at 11.4 µM] (inactive)
83 | COC(=O)[C@@]1(Cc2ccc(F)cc2)[C@@H]2C(=CC(=O)[C@H]2CC(=O)C(=O)N(C)C)CN1C(=O)c1ccccc1 | 10 µM (active) | 
84 | CCC(C)(C(=O)NC1CCCC1)N(Cc1ccco1)C(=O)c1ccccn1 (configuration not stated) | 8.91 µM (active) | 
85 | CCOc1ccccc1OCCOc1ccc(F)cc1 |  | -15% (inactive)
86 | CC(C)(C)Cn1nc(-c2ccc(Cl)cc2)c2c(N)ncnc21 |  | -26.6% (inactive)
87 | CCCCN1C(=O)C(NC(=O)C2CC2)(C(F)(F)F)C2=C1CC(C)(C)CC2=O (configuration not stated) |  | 5.27% [at 2.29 µM] (inactive)
88 | O=C(Cc1cccs1)N/N=C/C(Br)=C/c1ccccc1 |  | -21.3% (inactive)
89 | O=C(CCC1CCCCC1)Nc1c2c(nn1-c1ccc(F)cc1)CS(=O)(=O)C2 | 5.62 µM (active) | 
90 | CN(C)CCNc1nc2c(c(=O)n(C)c(=O)n2C)n1C |  | -5.65% [at 11.4 µM] (inactive)
91 | COCCN=C1Sc2nc3c(C)cccc3cc2CN1Cc1ccco1 | 14.1 µM (active) | 
92 | COCCNc1ncnc2ccc(-c3cccnc3)cc12 | 10 µM (active) | 
93 | CC(Cc1ccccc1)NC(=O)CSc1nc2nc3c(cc2c(=O)n1-c1ccccc1)COC(C)(C)C3 (configuration not stated) | 7.94 µM (active) | 
94 | C#CCCCCCCCCCCCCCCCC(=O)O |  | -17.5% (inactive)
95 | COc1ccccc1-c1cc(-n2ccnc2)ncn1 | 0.316 µM (active) | 
96 | Cn1nc(C(F)(F)F)c(/C=N/OC(=O)c2ccc(Cl)cc2)c1Cl |  | -0.892% (inactive)
97 | Cc1c(NC(=O)Nc2c(Cl)cccc2Cl)c(=O)n(-c2ccccc2)n1C |  | 4.74% [at 11.4 µM] (inactive)
